This note sets out measurements from PubChem BioAssay (NCATS).

For assay [1], the system named is Zika virus NS2B-NS3 protease. Nature of the assay: Primary screen GU AMC qHTS for Zika virus inhibitors (AID 1347154).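 Note: 0% = no-inhibitor control and -100% = no-enzyme control; nearly all actives have a fitted effect of over 70% in size.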 The method, boiled down:
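Unlinked Zika NS2B hydrophilic domain/NS3 protease domain noncovalent complex (25 nM final) in 10 mM Tris-HCl pH 8.0, 0.01% Tween 20, with AMC peptide substrate. Fluorescence (ex 340, em 450 nm) change over 15 min, room temperature; percent inhibition fitted to 4-parameter Hill equation.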
On the technique in general: In qHTS, concentration-response curves come from the screen itself.

The nature of assay [2]: Primary qHTS for small molecule stabilizers of the endoplasmic reticulum resident proteome: Secreted ER Calcium Modulated Protein (SERCaMP) assay (AID 1508630). Note: % is set by controls: 0 for no effect and ±100 for the full control effect. The gist of the method: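 GLuc-SERCaMP-expressing SH-SY5Y cells, pretreated 16 h with compound, are challenged with thapsigargin to empty ER calcium stores; after 4 h, coelenterazine is added directly to the medium and luminescence is imaged.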

A short description of assay [3]: Viability counterscreen for antagonist of constitutive androstane receptor (CAR) against the NCATS DSHEA and TCM libraries (AID 1794837).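 Note: compound exposure lasted 24 h before viability reading; 0% is about no effect.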 The gist of the method: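 Counterscreen performed in a 1536-well qHTS format using HepG2-CYP2B6-hCAR cells; samples titrated in the presence of 48 uM CITCO, with viability measured fluorometrically (405/540 nm) after 24 h.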
(In general: The purpose of a counterscreen is to sort out artefacts and off-target activity.)

Assay [4] is described as follows: Viability counterscreen for agonist of constitutive androstane receptor (CAR) against the NCATS DSHEA and TCM libraries (AID 1794838). Note: 0% is about no effect. The method, boiled down: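 Multiplexed counterscreen: after 24 h compound exposure with 0.75 uM PK11195, HepG2-CYP2B6-hCAR viability was quantified fluorimetrically (CellTiter-Fluor, 405/540 nm) prior to the ONE-Glo luciferase read.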

Assay [5] concerns the target Nuclear receptor subfamily 1 group I member 3 (Homo sapiens) (UniProt Q14994). Briefly: Primary qHTS for agonist of constitutive androstane receptor (CAR) against the NCATS DSHEA and TCM libraries (AID 1794839).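 Note: HepG2 cells expressing human CAR with a CYP2B6 reporter plus PK11195 antagonist; luciferase reporter luminescence read with ONE-Glo; 0% is about no effect.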 The gist of the method: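 Concentration–response screen in HepG2-CYP2B6-hCAR cells under 0.75 µM PK11195; 24 h exposure; luminescent reporter signal with multiplexed fluorescent viability.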

Assay [6] is described as follows: HepG2 viability counterscreen (readout 2: ATP content) against the NCATS DSHEA and TCM libraries (AID 1794840).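 Note: HepG2 cells exposed to substances for about 24 h; 0% is about no effect.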 The method, boiled down:
(§1)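 After HepG2 cells attach for ~4 h, substances are added and incubated ~24 h at 37C, 5% CO2. GF-AFC fluorescence then CellTiter-Glo luminescence give protease and ATP readouts.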

Assay [7] is described as follows: HepG2 viability counterscreen (readout 1: protease activity) against the NCATS DSHEA and TCM libraries (AID 1794841).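 Note: cells exposed to compounds for about 24 h before the protease read; 0% is about no effect.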 The gist of the method:
as §1

Assay [8] deals with Cytochrome P450 2D6 (Homo sapiens) (UniProt P10635). Briefly: qHTS for inhibitors of CYP2D6 against the NCATS DSHEA and TCM libraries (AID 1919972). Note: % is set by controls: 0 for no effect and ±100 for the full control effect. The gist of the method: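 Luminescent P450-Glo read-out of CYP2D6 turnover of a luciferin substrate after NADPH-driven reaction of 30-45 min at room temperature. Compounds were first preincubated 15 min with enzyme at titrated concentrations; quinidine was the intraplate control.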

The target in assay [9] is Cytochrome P450 2C9 (Homo sapiens) (UniProt P11712). Nature of the assay: qHTS for inhibitors of CYP2C9 against the NCATS DSHEA and TCM libraries (AID 1919973).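 Note: luminogenic pro-luciferin CYP2C9 substrate turned into luciferin with NADPH regeneration; % is set by controls: 0 for no effect and ±100 for the full control effect.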 The gist of the method: (§2)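 Read-out is luminescence after P450-Glo detection (30 min, RT). Before that: 15 min compound–enzyme preincubation, then 30-45 min reaction with 1x NADPH regeneration solution, substrate concentration isoform-specific.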

The target in assay [10] is Cytochrome P450 2C19 (Homo sapiens) (UniProt P33261). Nature of the assay: qHTS for inhibitors of CYP2C19 against the NCATS DSHEA and TCM libraries (AID 1919974).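 Note: luminescence from luciferin released by CYP2C19 oxidation of a pro-luciferin substrate; potency is the fitted concentration of half-maximal effect.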 The gist of the method: as §2
Assay [11] can be described thus: KB-3-1 P-gp reporter qHTS against the NCATS DSHEA and TCM libraries (AID 1919975). Note: 0% is about no effect. The gist of the method:
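Cell viability qHTS: 500 KB-3-1 cells/well, substances in titration, ~72 h, 37C; luminescent CellTiter-Glo read.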

A short description of assay [12]: qHTS Counterscreen for compound interference against the NCATS DSHEA and TCM libraries (AID 1919978).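 Note: compounds preincubated with 1 µM D-luciferin or buffer before detection reagent; % of control where 0% means no effect.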 The settings on record: firefly luciferase detection reagent interference, luminescence. The gist of the method:
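Interference check: test samples were incubated with D-luciferin (final 1 uM) or buffer only for 15 min, room temperature, in a qHTS titration up to 39.8 uM, then developed with detection reagent and read by luminescence.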

A short description of assay [13]: Dual reporter qHTS for agonist of Pregnane X Receptor (hPXR) against the NCATS DSHEA and TCM libraries: Fluorescence readout (AID 1920058). Note: 0% is about no effect. The gist of the method:
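HepG2 hPXR-Luc, 2000 cells/well, 5 h attach; cpds ~24 h, 37 °C/5% CO2; CellTiter-Fluor 1 h; fluor. Ex/Em 405/540 nm = viability.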

For assay [14], the target named is Nuclear receptor subfamily 1 group I member 2 (Homo sapiens) (UniProt O75469). Nature of the assay: Dual reporter qHTS for agonist of Pregnane X Receptor (hPXR) against the NCATS DSHEA and TCM libraries: Luminescence readout (AID 1920059). Note: 0% is about no effect. The method, boiled down: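 hPXR-LucHepG2 cells in phenol red-free DMEM with 5% charcoal-stripped FBS, 2000 cells/well, attached 5 h, then exposed 24 h at 37C to compounds; rifampicin as positive agonist control (2.8 nM–92 uM). Luciferase luminescence read.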

Assay [15] has the same target. Nature of the assay: Dual reporter qHTS for antagonist of Pregnane X Receptor (hPXR) against the NCATS DSHEA and TCM libraries: Luminescence Readout (AID 1920060).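 Note: HepG2 cells carrying hPXR luciferase reporter stimulated with rifampicin at 2 µM; 0% is about no effect.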 The method, boiled down:
(§3)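 Antagonist mode: rifampicin 2 uM final co-added with compounds to hPXR-LucHepG2 cells for 24 h at 37C. Viability by CellTiter-Fluor, Ex/Em 405/540 nm, 1 h; reporter by ONE-Glo luminescence.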

A short description of assay [16]: Dual reporter qHTS for antagonist of Pregnane X Receptor (hPXR) against the NCATS DSHEA and TCM libraries: Fluorescence Readout (AID 1920061). Note: 0% is about no effect. The gist of the method: as §3
Assay [17] deals with Cytochrome P450 1A2 (Homo sapiens) (UniProt P05177). Nature of the assay: p450-cyp1a2 (AID 410; calls by dose curve; note: potency is the fitted concentration of half-maximal effect;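 for activity change, negative = inhibition: -100% = full effect of reference inhibitor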). The gist of the method:
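Luminescent readout of luciferin formed from Luciferin-ME by human CYP1A2; data normalized against complete inhibition by 57 uM furafylline. Enzyme 20nM, substrate 100uM at Km, 100mM KPO4 buffer, 60 min reaction at room temperature.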

Assay [18] addresses Glucocorticoid receptor (Homo sapiens) (UniProt P04150). Nature of the assay: GR-GFP Redistribution (AID 450;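 active = compounds whose dose series gives a full or clear partial fitted curve of increased nuclear translocation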; note: potency is the fitted concentration of half-maximal effect). The settings on record: U2OS GR-GFP nuclear translocation, laser cytometry, 2 h.
The target is the same in assay [19]. Briefly: GR-EFC Redistribution (AID 451; calls by dose curve; note: potency is the fitted concentration of half-maximal effect). The settings on record: CHO-K1 GR-EFC translocation, beta-gal luminescence, 2 h. The gist of the method:
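CHO-K1 cells stably expressing nuclear-localized β-gal enzyme acceptor and GR fused C-terminally to the enzyme donor fragment; ligand-driven nuclear translocation restores β-gal by complementation. Compounds titrated up to 46 uM final, 2 h at 37 °C; luminescence read.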

Assay [20] deals with Mitogen-activated protein kinase 10 (Mus musculus) (UniProt Q61831). Nature of the assay: JNK3 AlphaScreen Assay (AID 530; active = well fitted curve in either direction with a large enough effect, not every such curve was filed as active;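 note: kinase came from lysate of stimulated human HepG2 cells; signal reports phosphorylation of biotinylated GST-cJun 1-79 at Ser73 with 10 µM ATP; % is set by controls: 0 for no effect and ±100 for the full control effect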). The gist of the method:
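Inhibitors reduce antibody binding to phosphorylated biotin-cJun, lowering AlphaScreen luminescence. Lysates from HepG2 cells pre-activated by IL-1beta plus TNF-alpha supplied JNK3; compounds were titrated.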
For orientation: Bead proximity is the source of the signal in Alpha formats.

Assay [21] has as its target 3',5'-cyclic-AMP phosphodiesterase 4B (Homo sapiens) (UniProt Q07343). Nature of the assay: qHTS Assay for Inhibitors of PDE-IV (AID 607; active = well fitted activation curve with a large enough effect in the main read-out, with a control signal flat, not every such curve was filed as active; note: % of control where 0% means no effect). The gist of the method: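 ACTOne HEK293 cells carry a modified cAMP-gated CNG channel and express endogenous PDE4; plated 1000 cells/well, compounds up to 22.9 uM final. Membrane-potential dye fluorescence (ex 535/em 590) was read; parental cells received 10 uM forskolin + 100 uM RO 20-1724.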

The target in assay [22] is Ubiquitin carboxyl-terminal hydrolase 1 (Homo sapiens) (UniProt O94782). Briefly: Inhibitors of USP1/UAF1: Pilot qHTS (AID 504865).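 Note: rhodamine fluorescence freed from ubiquitin-rhodamine substrate followed over time; top concentration of the series differs between compounds; % is set by controls: 0 for no effect and ±100 for the full control effect; nearly all actives have a fitted effect of over 35% in size.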 The gist of the method:
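Enzyme-free wells gave the negative control, while test wells held 1nM USP1/UAF1 preincubated with compound for 15 min at room temperature. Ub-Rho at 150nM final started the reaction, and fluorescence at 480/540 nm was recorded kinetically.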

The target in assay [23] is DNA dC->dU-editing enzyme APOBEC-3G (Homo sapiens) (UniProt Q9HC16). Nature of the assay: qHTS for inhibitors of Vif-A3G interactions: Validation (AID 588379). Note: 0% is about no effect. The gist of the method: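 HeLa cells stably expressing Vif and A3G-eYFP, 700 cells/well, incubated overnight at 37 deg C, then exposed to compound overnight at 37 deg C. Inhibition of Vif-mediated degradation read as increased yellow fluorescence (Ex 488/Em 500-530) by laser-scanning cytometry.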

The nature of assay [24]: qHTS profiling of the MIPE4 collection as inhibitors of Plasmodium falciparum (HB3) proliferation (AID 743347; call rule not given here;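 note: plate controls were DMSO vehicle wells for no effect and artemisinin wells for full effect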). The settings on record: P. falciparum HB3 in erythrocytes, SYBR Green DNA, 72 h; at 28.5 µM (top of the series). The gist of the method: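 Erythrocytes infected with P. falciparum (0.3% parasitemia, 2.5% hematocrit) incubated with compounds 72 h at 37 C, 5% CO2. Lysis with saponin/Triton buffer containing SYBR Green I, overnight at room temperature in the dark; DNA fluorescence (485/535 nm) normalised to 0.29 uM artemisinin and DMSO.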

In assay [25] the target is Glutathione peroxidase 1 (Homo sapiens) (UniProt P07203). Briefly: Primary qHTS Assay for Inhibitors of Recombinant Selenoprotein Glutathione Peroxidase 1 (GPX1) (AID 1845191). Note: nearly all actives have a fitted effect of over 65% in size. The method, boiled down: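 Recombinant GPX1 (10 nM final) was preincubated with compound for 30 min at room temperature, then reacted with 1 mM GSH, 0.5 mM CHP, 0.5 mM NADPH and 100 nM glutathione reductase; NADPH fluorescence (340/450 nm) was read at 0 and 15 min.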

The target of assay [26] is Phospholipid hydroperoxide glutathione peroxidase GPX4 (Homo sapiens) (UniProt P36969). Nature of the assay: Primary qHTS Assay for Inhibitors of Recombinant Selenoprotein Glutathione Peroxidase 4 (GPX4) (AID 1845192). Note: nearly all actives have a fitted effect of over 65% in size. The settings on record: outcome: dose series up to 50 µM unless noted. The gist of the method: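 GR-coupled readout: 100 nM GR, 1 mM GSH, 0.5 mM NADPH; NADPH fluorescence (ex 340/em 450 nm) read at t=0 and after 15 min RT. GPX4 200 nM, preincubated 30 min with compound; substrate 0.5 mM CHP.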

Assay [27] is described as follows: AP1 Signaling Pathway (AID 357; active = well fitted curve in either direction with a large enough effect, not every such curve was filed as active; note: % is set by controls: 0 for no effect and ±100 for the full control effect). The settings on record: ME-180 AP-1-bla reporter, EGF-induced, beta-lactamase ratio, 5 h; at 17.2 µM (top of the series). The method, boiled down:
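ME-180 cells with beta-lactamase reporter under AP-1 response element, stimulated with EC50 EGF; compounds tested in titration series, 5 h at 37 °C. CCF4 substrate added 2.5 h at room temperature; 460/530 nm emission ratio gave %activity and AC50.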

A short description of assay [28]: Stat Signaling Pathway (AID 446; active = well fitted curve in either direction with a large enough effect, not every such curve was filed as active). The settings on record: ME-180 (cervical carcinoma) SIE beta-lactamase reporter, IL-6 stimulated, 5 h; at 17.2 µM (top of the series). The gist of the method:
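ME-180 SIE-bla cells; overnight plating; cpd + IL-6 40 pM, 5 h, 37 C; LiveBLAzer 2.5 h RT; 460/530 nm emission ratio. Normalized to 300 pM IL-6 and 125 nM JAK inhibitor controls.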

Records with an inconclusive call do not appear. The source holds several records for some structures; these can differ, active in one and inactive in another. Active and inactive are the calls of the source. Unless noted, calls come from the whole dose curve; as a rule, active = well fitted curve in the direction sought with a large enough effect; inconclusive = small, poorly fitted or top-dose-only effect, or another doubt; inactive = no such curve, though single readings can be large; an effect the other way counts as inactive or inconclusive.

Chain of Glucocorticoid receptor (Homo sapiens) (P04150 whole entry, looked up): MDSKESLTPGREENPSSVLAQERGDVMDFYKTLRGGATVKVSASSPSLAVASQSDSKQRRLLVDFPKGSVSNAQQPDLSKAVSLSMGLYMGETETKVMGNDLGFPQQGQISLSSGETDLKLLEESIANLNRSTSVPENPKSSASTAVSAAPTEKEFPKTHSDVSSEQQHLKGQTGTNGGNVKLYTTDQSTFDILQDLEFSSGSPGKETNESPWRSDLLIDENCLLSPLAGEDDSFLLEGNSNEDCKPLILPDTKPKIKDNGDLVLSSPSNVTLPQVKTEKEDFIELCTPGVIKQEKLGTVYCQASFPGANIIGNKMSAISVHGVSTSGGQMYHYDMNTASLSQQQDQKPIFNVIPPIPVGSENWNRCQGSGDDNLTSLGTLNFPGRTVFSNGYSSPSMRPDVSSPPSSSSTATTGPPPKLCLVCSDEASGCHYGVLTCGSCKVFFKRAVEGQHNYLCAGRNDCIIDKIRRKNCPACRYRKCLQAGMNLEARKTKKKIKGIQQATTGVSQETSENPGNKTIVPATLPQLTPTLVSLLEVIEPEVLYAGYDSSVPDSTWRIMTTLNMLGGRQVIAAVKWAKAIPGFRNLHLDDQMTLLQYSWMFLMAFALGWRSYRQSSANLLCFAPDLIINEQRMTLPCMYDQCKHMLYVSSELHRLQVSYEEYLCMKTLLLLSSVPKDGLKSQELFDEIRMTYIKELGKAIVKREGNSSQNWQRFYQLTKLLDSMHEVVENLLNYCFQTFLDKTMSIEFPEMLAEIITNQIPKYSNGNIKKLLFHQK
Chain of Ubiquitin carboxyl-terminal hydrolase 1 (Homo sapiens) (O94782 whole entry, looked up): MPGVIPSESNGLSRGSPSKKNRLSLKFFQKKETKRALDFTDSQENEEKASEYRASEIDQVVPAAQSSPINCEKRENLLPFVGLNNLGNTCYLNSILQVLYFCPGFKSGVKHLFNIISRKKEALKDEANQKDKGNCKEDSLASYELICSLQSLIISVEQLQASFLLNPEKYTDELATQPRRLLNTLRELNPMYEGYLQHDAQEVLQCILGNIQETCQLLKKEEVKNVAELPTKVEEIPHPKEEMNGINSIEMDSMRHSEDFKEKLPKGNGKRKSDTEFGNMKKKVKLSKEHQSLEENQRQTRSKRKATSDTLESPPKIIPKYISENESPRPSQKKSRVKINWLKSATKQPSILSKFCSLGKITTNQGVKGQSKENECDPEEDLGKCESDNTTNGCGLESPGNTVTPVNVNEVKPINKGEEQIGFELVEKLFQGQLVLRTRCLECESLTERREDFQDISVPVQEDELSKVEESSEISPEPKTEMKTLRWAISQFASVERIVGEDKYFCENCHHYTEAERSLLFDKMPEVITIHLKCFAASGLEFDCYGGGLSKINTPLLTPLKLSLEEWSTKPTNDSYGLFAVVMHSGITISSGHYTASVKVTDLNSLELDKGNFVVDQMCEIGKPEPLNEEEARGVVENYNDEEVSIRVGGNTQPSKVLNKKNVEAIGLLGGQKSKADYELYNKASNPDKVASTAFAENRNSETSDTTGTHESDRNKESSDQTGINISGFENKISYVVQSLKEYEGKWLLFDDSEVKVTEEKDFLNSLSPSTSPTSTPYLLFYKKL
Chain of 3',5'-cyclic-AMP phosphodiesterase 4B (Homo sapiens) (Q07343 whole entry, looked up): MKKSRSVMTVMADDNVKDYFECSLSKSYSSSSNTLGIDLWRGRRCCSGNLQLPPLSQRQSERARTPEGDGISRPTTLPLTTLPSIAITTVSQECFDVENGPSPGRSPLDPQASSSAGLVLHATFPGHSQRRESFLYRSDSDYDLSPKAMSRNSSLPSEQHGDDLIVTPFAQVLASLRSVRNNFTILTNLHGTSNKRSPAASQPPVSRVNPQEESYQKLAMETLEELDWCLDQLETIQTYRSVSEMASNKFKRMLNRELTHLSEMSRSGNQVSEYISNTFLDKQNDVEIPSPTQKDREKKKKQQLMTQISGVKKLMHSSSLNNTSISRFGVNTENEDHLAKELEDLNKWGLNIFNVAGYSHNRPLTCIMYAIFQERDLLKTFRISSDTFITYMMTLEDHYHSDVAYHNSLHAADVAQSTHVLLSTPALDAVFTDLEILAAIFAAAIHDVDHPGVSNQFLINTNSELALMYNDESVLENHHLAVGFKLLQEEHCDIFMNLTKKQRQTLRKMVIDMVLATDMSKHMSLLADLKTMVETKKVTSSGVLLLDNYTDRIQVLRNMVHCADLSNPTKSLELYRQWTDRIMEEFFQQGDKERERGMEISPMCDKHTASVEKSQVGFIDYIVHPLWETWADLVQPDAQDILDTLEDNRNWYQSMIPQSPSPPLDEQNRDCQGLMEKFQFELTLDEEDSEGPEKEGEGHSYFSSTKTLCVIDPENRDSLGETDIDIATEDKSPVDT
Chain of Nuclear receptor subfamily 1 group I member 2 (Homo sapiens) (O75469 whole entry, looked up): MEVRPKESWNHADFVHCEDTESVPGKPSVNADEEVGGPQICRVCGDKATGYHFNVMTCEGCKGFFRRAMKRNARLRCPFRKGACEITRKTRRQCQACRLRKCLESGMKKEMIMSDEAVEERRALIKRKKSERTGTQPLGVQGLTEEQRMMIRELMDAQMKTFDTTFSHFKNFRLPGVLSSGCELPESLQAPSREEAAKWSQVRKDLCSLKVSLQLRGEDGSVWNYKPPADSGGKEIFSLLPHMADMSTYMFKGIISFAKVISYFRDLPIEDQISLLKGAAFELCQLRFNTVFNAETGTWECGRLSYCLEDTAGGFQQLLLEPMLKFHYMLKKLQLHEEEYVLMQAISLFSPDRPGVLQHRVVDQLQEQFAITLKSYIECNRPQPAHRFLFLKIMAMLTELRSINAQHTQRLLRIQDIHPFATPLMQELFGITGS
Chain of DNA dC->dU-editing enzyme APOBEC-3G (Homo sapiens) (Q9HC16 whole entry, looked up): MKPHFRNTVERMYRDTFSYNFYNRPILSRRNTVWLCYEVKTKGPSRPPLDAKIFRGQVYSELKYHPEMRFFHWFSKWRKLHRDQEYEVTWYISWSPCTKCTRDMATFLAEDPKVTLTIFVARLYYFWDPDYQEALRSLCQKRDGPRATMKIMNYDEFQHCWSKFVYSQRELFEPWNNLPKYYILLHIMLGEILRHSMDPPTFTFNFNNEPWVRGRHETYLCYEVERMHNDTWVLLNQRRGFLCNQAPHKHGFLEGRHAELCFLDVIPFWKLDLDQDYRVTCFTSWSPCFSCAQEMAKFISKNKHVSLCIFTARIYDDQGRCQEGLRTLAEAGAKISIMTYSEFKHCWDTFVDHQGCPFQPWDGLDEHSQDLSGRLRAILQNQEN
Chain of Cytochrome P450 1A2 (Homo sapiens) (P05177 whole entry, looked up): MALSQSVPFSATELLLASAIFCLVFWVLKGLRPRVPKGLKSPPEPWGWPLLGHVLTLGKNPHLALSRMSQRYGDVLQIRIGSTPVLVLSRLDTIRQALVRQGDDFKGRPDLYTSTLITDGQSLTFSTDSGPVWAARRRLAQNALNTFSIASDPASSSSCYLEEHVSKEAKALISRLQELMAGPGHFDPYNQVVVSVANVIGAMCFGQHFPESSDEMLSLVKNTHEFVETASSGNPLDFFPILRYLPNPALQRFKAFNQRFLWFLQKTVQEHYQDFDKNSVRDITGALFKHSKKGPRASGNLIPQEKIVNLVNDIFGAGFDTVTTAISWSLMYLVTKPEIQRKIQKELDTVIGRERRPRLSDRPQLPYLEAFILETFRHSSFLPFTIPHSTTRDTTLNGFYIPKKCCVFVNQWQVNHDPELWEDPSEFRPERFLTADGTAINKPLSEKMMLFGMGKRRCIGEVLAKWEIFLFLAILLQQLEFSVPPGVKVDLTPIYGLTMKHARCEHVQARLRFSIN
Chain of Cytochrome P450 2C19 (Homo sapiens) (P33261 whole entry, looked up): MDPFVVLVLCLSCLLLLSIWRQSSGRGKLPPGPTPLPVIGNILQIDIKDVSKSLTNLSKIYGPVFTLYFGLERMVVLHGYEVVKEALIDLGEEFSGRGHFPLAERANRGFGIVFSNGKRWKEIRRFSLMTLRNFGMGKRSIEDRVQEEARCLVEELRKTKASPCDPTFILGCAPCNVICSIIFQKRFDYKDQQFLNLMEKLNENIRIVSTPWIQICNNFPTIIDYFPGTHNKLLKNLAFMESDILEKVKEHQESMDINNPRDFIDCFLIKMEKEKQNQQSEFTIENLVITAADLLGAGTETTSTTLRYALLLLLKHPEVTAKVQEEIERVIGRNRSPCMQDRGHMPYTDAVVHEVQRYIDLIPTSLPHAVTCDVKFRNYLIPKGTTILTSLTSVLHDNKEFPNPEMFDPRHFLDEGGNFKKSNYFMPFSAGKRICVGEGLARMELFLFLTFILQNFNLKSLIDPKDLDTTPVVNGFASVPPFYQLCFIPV
Chain of Glutathione peroxidase 1 (Homo sapiens) (P07203 whole entry, looked up): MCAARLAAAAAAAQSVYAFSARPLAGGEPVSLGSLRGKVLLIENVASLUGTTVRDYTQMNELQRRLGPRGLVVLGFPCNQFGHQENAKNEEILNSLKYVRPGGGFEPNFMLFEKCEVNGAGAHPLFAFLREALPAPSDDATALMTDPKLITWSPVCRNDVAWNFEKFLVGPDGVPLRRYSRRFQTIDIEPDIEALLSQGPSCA
Chain of Cytochrome P450 2C9 (Homo sapiens) (P11712 whole entry, looked up, canonical isoform): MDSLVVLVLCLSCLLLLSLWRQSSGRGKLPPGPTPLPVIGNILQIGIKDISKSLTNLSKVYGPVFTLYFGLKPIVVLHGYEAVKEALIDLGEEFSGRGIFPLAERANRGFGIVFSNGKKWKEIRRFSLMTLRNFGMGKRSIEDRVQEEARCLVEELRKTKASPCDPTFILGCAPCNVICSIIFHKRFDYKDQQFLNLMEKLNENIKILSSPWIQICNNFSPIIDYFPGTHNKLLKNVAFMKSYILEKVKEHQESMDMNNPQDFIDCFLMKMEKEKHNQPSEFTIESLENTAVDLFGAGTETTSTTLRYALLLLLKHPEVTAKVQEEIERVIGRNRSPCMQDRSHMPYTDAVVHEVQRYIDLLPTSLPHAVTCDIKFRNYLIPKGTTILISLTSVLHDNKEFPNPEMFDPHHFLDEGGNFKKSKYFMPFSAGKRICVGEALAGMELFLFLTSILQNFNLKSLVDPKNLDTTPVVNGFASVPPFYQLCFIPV

As for `CCCCC[C@H](O)CC(=O)CCc1ccc(O)c(OC)c1`, the Potency result in [1], in assay [2] and in [9] was “inactive” each time. In addition, the outcome in assay [3], in assay [4], in assay [5], in assay [6], in assay [7] and in assay [8] was inactive. Further, the molecule was called inactive in [11], in assay [13], in assay [14], in [15] and in [16]. Also, the Potency in assay [10] was 14.1 µM (active). Also, in assay [12], the max response is 0.254% (inactive).
Take `CCS(=O)(=O)N(C)[C@@H]1c2cc(C#N)ccc2OC(C)(C)[C@H]1O`: the Potency in assay [17] is 20 µM (active) and inactive; in assay [18], > 46 µM (inactive); in assay [19], > 46 µM (inactive). Further, the Potency result in [20], in assay [21], in assay [22], in assay [23], in assay [1] and in assay [2] was “inactive” each time.
Consider `CN[C@@H]1[C@H](O)[C@H](O[C@@H]2[C@H](O)[C@@H](O[C@H]3O[C@H]([C@@H](C)NC)CC[C@H]3N)[C@@H](N)C[C@H]2N)OC[C@]1(C)O`, for which the growth, % of control in assay [24] was found to be 107%. For the same molecule, the Potency entry in assay [1] and in assay [2] was “inactive” in each case. Besides, the outcome in assay [25] is “inactive [at 9.52 µM]”; in [26], “inactive [at 9.73 µM]”.
As for `CCCCC[C@H](O)/C=C/[C@@H]1[C@@H](CCCCCCC(=O)O)[C@@H](O)C[C@H]1O`, the activity change, negative = inhibition in [27] is 8.11% (inactive); in assay [1] it was 8.46% [at 6.83 µM] (inactive); in [2] it was -7.27% [at 3.88 µM] (inactive). For the same molecule, the activity, negative = inhibition in [28] was 2.03% (inactive). In addition, in [18], the Potency is > 20.6 µM (inactive).
